Results on 21 molecules are retold here after PubChem BioAssay (NCI).

About 79,000 compounds went through this panel and 15% of them were active in at least one assay; those are over-represented in the sample as a whole. A number with no mark means an inactive call. Activity calls are given as the source filed them. Rule as the data show it: active = growth inhibition above about 70%; inactive = the rest.

The nature of experiment [1]: NCI Yeast Anticancer Drug Screen. Data for the rad50 strain (AID 155).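 Also: 0% = growth of vehicle-only cultures of the same strain.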 Particulars: S. cerevisiae rad50 strain growth inhibition; at 50.0 µM; stronger effect = higher value. The procedure, abridged:
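A DNA repair-deficient yeast mutant serves as the test organism; compound-induced growth inhibition is calculated against vehicle-treated cells.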

The nature of experiment [2]: NCI Yeast Anticancer Drug Screen. Data for the mec2-1 strain (AID 157). Particulars: S. cerevisiae mec2-1 strain, at 50.0 µM, stronger effect = higher value. A digest of the protocol:
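Using mec2-1 yeast: add compound, measure growth, express inhibition versus vehicle-treated cultures.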

Experiment [3] is described as follows: NCI Yeast Anticancer Drug Screen. Data for the sgs1 mgt1 strain (AID 161).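 Also: 0% = growth of cultures given vehicle only.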 Conditions: S. cerevisiae sgs1 mgt1 strain, at 50.0 µM, stronger effect = higher value. The procedure, abridged:
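Yeast cells carrying a defined DNA-repair defect were exposed to test compounds. Growth inhibition was measured relative to vehicle-treated controls.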

A short description of experiment [4]: NCI Yeast Anticancer Drug Screen. Data for the cln2 rad14 strain (AID 165).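 Also: 0% = growth equal to vehicle treated cultures.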 Particulars: S. cerevisiae cln2 rad14 strain, at 50.0 µM, stronger effect = higher value. A digest of the protocol: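 Yeast strain cln2 rad14, bearing defects in cell cycle control and DNA repair, serves as the test system; values reflect growth inhibition compared with vehicle.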
Experiment [5] in a line: NCI Yeast Anticancer Drug Screen. Data for the bub3 strain (AID 167). Particulars: S. cerevisiae bub3 mutant strain, at 50.0 µM, stronger effect = higher value. The procedure, abridged: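 Inhibition values come from growth of compound-treated mutant yeast normalised to vehicle-treated controls.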
A short description of experiment [6]: NCI Yeast Anticancer Drug Screen. Data for the mlh1 rad18 strain (AID 175). Particulars: S. cerevisiae mlh1 rad18 strain growth inhibition; at 50.0 µM; stronger effect = higher value. The procedure, abridged:
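Steps: expose repair-defective yeast to compound; measure growth; express inhibition against vehicle-treated controls.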

Take `O=C(Nc1cc2c(cc1[N+](=O)[O-])-c1c(F)cccc1C2)C(F)(F)F`: the growth inhibition in experiment [1] is 9.8%; in experiment [2], 1.4%; in experiment [3] it was 8.25%; in experiment [4] it was -14.2%; in experiment [5] it was 4.9%; in experiment [6], 2.15%.

Consider `COc1cccc(-c2cc(=O)c3cccnc3[nH]2)c1`, for which the growth inhibition in experiment [1] is -49.4%; in experiment [2] it was 3.25%; in experiment [3], 28.8%; in experiment [4], 7.45%; in experiment [5] it was 26.6%; in experiment [6], 13.9%.

Regarding `CC(=O)Nc1ccc(S(=O)(=O)NN)cc1`, the growth inhibition in experiment [1] is -15.7%; in experiment [2], -12.1%; in experiment [3], -4.75%; in experiment [4], 10.2%; in experiment [5], 5.25%; in experiment [6], 9.1%.

For `CO[C@H]1CC[C@@]2(C)C(=CC[C@H]3[C@@H]4CC[C@H]([C@H](C)CCCC(C)C)[C@@]4(C)CC[C@@H]32)C1`, the growth inhibition was -4.65% in experiment [1]; -20.4% in experiment [2]; 18.1% in experiment [3]; 24.7% in experiment [4]; 17.2% in experiment [5]; 9% in experiment [6].

Turning to `O=C(O)CNc1ccc(C(=O)O)cc1`, the growth inhibition was -20.9% in experiment [1]; -10.1% in experiment [2]; -11.3% in experiment [3]; 41.1% in experiment [4]; -51.7% in experiment [5]; -11.7% in experiment [6].

As to `Clc1ccc(-c2nnc3c4ccccc4ccn23)cc1`, the growth inhibition is 14.5% in experiment [1]; -11.1% in experiment [2]; -5.1% in experiment [3]; 9.55% in experiment [4]; -3.95% in experiment [5]; 1% in experiment [6].

With `O=C1C(Cl)C(c2ccc(O)cc2)N1n1cnc2ccccc2c1=O` (stereo unspecified), the growth inhibition in experiment [1] is 56.6%; in experiment [2], 37.9%; in experiment [3], 59.4%; in experiment [4] it was 31.9%; in experiment [5] it was 32.8%; in experiment [6], 36.6%.

For the molecule `CN(C)CC(O)C(=O)O` (stereo unspecified), the growth inhibition is -12.7% in experiment [1]; 20.4% in experiment [2]; -5.6% in experiment [3]; 7.45% in experiment [4]; 3.7% in experiment [5]; -13.8% in experiment [6].

As for `COC(=O)c1ccc2c(c1)nnn2C(C)=O`, the growth inhibition in experiment [1] is -9.55%; in experiment [2], -12.7%; in experiment [3] it was -7.25%; in experiment [4], -21.9%; in experiment [5], 1.7%; in experiment [6], 4.65%.

As to `CCCCCCCCC(C)c1cccc(C(C)CCCCCCCC)c1O` (stereo unspecified), the growth inhibition was 33% in experiment [1]; 14.6% in experiment [2]; 10.5% in experiment [3]; 22.2% in experiment [4]; 14.8% in experiment [5]; 2.6% in experiment [6].

As for `O=[N+]([O-])c1ccc(NC(CO)C(O)C(O)C(O)CO)c([N+](=O)[O-])c1` (stereo unspecified), the growth inhibition in experiment [1] is 12.3%; in experiment [2], -4.85%; in experiment [3] it was -0.85%; in experiment [4] it was -6.45%; in experiment [5], 3.2%; in experiment [6], -7.4%.

As to `O=c1[nH]nc(-c2ccc3c(c2)Cc2ccccc2-3)c2ccccc12`, the growth inhibition in experiment [1] was 12.8%; in experiment [2], -0.15%; in experiment [3], -23.9%; in experiment [4], -1.95%; in experiment [5], 10.3%; in experiment [6] it was 17.5%.

For `COC(=O)Nc1c2c(nc3ccccc13)-c1ccccc1C(C)(C)C2OC` (stereo unspecified), the growth inhibition in experiment [1] was 49.5%; in experiment [2], 12.6%; in experiment [3], 58.1%; in experiment [4], -7.7%; in experiment [5], 84% (active); in experiment [6] it was 67%.

As to `C1=NCCN=Cc2ccccc2O/N=N/Oc2ccccc21`, the growth inhibition in experiment [1] is -14.9%; in experiment [2], -1.95%; in experiment [3], -0.85%; in experiment [4] it was -44.4%; in experiment [5] it was 15.4%; in experiment [6], -4.7%.

For the molecule `COc1ccc(N=Nc2c(C)nn(C(=O)c3ccncc3)c2C)cc1`, the growth inhibition in experiment [1] is -21.9%; in experiment [2], -3.75%; in experiment [3] it was 13.4%; in experiment [4] it was -1.2%; in experiment [5] it was 11.4%; in experiment [6], -10.1%.

As to `O=NN(CCCl)C(=O)NC1c2cc(Cl)ccc2-c2c(Cl)cc(Cl)cc21` (stereo unspecified), the growth inhibition in experiment [1] is 84.3% (active); in experiment [2], 59.3%; in experiment [3], 73.7% (active); in experiment [4], 48.5%; in experiment [5] it was 22.8%; in experiment [6], 86.5% (active).

As for `COc1ccc(C2(CN(C)C)COc3cc(OC)c(OC)cc3C2=O)cc1OC` (stereo unspecified), the growth inhibition was 27% in experiment [1]; 2.8% in experiment [2]; -7% in experiment [3]; 27.6% in experiment [4]; -2.1% in experiment [5]; 13.3% in experiment [6].

Take `CN1C(=O)CC2(C)c3cc(O)ccc3N(C)C12` (stereo unspecified): the growth inhibition in experiment [1] was 53.6%; in experiment [2], 30.1%; in experiment [3] it was 54.5%; in experiment [4] it was 64.3%; in experiment [5], 32.6%; in experiment [6] it was -81.7%.

With `CC(=N\N=C(c1ccccc1)c1ccccc1)/C(C)=N/N=C(c1ccccc1)c1ccccc1`, the growth inhibition is -22.1% in experiment [1]; -8.15% in experiment [2]; -13.8% in experiment [3]; -9% in experiment [4]; -1.15% in experiment [5]; -17.8% in experiment [6].

On to `CC1=NC(=Cc2ccccc2O)C(=O)N1n1c(-c2ccccc2)nc2ccccc2c1=O`, for which the growth inhibition in experiment [1] was 22.4%; in experiment [2] it was 17.7%; in experiment [3] it was 51.5%; in experiment [4], 16.6%; in experiment [5], 42.5%; in experiment [6], 44.5%.

For `C[C@]12CCC(=O)C=C1CC[C@@H]1[C@@H]2C(=O)C[C@@]2(C)[C@H]1CC[C@]2(O)C(=O)C=O`, the growth inhibition in experiment [1] was -5%; in experiment [2], -1.4%; in experiment [3], 13.8%; in experiment [4] it was 16.9%; in experiment [5], -10.8%; in experiment [6], 2.45%.
